# Measured values as given in PubChem BioAssay (NCATS).
# Inconclusive results are not listed. A call without a number means that no potency is given here. Activity calls are given as the source filed them. Unless noted, calls come from the whole dose curve.
# How the values were obtained:
# [1] = P-glycoprotein substrates identified in KB-8-5-11 adenocarcinoma cell line, qHTS therapeutic library screen (AID 1346987; active = well fitted curve in the direction sought with a large enough effect; an effect the other way counts as inactive or inconclusive; note: nearly all actives have a fitted effect of over 65% in size; note: potency is the fitted concentration of half-maximal effect)
# Procedure, shortened: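 In this qHTS, P-gp-rich KB-8-5-11 cells received library compounds across a concentration range. Viability was quantified by luminescence after 72 h at 37 degree C.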
# [2] = NS1 protein of Zika virus - qHTS assay to identify small molecule inhibitors in human HEK 293 cells (AID 1347053; active = well fitted curve in the direction sought with a large enough effect; an effect the other way counts as inactive or inconclusive; note: series mostly up to about 46 µM; nearly all actives have a fitted effect of over 55% in size)
# Procedure, shortened: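 Compound-treated (1 h pre-infection) HEK 293 cells infected with ZIKV MR766, MOI = 0.5; after 24 h at 37 C, NS1 read by TR-FRET; data normalized to uninfected and infected controls.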
# [3] = Natriuretic polypeptide receptor (hNpr1) antagonism - Pilot counterscreen GloSensor control cell line (AID 1347045); note: series mostly up to about 38 µM
# Procedure, shortened: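 HEK293 cGMP-sensor cells; 2% GloSensor reagent 2 h RT; LOPAC compounds in 1:5 titrations 30-50 min; 50 uM SNP 20 min; luminescence pre-read and post-read.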
# [4] = target: Atrial natriuretic peptide receptor 1 (Homo sapiens) (UniProt P16066); test: Natriuretic polypeptide receptor (hNpr1) antagonism - Pilot screen (AID 1347049);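 note: HEK293 cells with hNpr1 and GloSensor cGMP luciferase stimulated by 0.1 nM hNppA; agonist-evoked cGMP luminescence read 20 min after hNppA addition; series mostly up to about 58 µM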
# Sequence of Atrial natriuretic peptide receptor 1 (Homo sapiens) (P16066 whole entry, looked up): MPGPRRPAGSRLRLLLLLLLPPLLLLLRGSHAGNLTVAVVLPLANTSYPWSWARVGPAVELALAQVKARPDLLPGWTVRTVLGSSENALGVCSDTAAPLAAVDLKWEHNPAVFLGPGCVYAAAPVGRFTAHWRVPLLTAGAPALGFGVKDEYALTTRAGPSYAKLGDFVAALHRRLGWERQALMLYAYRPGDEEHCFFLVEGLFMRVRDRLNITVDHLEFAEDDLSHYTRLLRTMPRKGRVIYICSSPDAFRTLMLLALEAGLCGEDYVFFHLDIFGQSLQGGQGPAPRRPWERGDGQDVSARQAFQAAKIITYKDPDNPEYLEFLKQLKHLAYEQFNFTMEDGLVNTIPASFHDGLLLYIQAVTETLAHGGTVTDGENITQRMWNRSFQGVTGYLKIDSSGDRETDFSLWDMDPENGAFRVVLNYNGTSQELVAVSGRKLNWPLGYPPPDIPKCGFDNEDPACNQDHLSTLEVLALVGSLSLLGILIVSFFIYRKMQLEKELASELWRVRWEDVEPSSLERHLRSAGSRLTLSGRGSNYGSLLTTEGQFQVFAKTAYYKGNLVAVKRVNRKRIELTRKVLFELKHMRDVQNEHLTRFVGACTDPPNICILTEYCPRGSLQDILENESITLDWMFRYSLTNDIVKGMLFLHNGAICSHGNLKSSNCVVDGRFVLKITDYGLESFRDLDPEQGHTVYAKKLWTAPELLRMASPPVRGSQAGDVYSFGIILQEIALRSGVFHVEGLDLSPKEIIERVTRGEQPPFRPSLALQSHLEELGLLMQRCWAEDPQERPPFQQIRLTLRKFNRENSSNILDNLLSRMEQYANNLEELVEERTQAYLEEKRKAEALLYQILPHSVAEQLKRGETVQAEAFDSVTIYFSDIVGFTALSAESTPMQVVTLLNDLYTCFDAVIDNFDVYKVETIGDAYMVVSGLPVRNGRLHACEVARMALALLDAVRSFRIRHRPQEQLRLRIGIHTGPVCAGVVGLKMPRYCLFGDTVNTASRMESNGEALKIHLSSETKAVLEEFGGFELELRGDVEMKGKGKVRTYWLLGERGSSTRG
# Procedure, shortened: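 Cells expressing receptor plus cGMP biosensor are seeded and incubated overnight at 37C, then loaded with GloSensor reagent (2% final) at room temperature for 2 h. Library compounds go on for 30 min. A pre-read precedes agonist (hNppA, 0.1 nM final) and a 20-min readout.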
# [5] = target: Atrial natriuretic peptide receptor 2 (Homo sapiens) (UniProt P20594); test: Natriuretic polypeptide receptor (hNpr2) antagonism - Pilot subtype selectivity assay (AID 1347050)
# Sequence of Atrial natriuretic peptide receptor 2 (Homo sapiens) (P20594 whole entry, looked up): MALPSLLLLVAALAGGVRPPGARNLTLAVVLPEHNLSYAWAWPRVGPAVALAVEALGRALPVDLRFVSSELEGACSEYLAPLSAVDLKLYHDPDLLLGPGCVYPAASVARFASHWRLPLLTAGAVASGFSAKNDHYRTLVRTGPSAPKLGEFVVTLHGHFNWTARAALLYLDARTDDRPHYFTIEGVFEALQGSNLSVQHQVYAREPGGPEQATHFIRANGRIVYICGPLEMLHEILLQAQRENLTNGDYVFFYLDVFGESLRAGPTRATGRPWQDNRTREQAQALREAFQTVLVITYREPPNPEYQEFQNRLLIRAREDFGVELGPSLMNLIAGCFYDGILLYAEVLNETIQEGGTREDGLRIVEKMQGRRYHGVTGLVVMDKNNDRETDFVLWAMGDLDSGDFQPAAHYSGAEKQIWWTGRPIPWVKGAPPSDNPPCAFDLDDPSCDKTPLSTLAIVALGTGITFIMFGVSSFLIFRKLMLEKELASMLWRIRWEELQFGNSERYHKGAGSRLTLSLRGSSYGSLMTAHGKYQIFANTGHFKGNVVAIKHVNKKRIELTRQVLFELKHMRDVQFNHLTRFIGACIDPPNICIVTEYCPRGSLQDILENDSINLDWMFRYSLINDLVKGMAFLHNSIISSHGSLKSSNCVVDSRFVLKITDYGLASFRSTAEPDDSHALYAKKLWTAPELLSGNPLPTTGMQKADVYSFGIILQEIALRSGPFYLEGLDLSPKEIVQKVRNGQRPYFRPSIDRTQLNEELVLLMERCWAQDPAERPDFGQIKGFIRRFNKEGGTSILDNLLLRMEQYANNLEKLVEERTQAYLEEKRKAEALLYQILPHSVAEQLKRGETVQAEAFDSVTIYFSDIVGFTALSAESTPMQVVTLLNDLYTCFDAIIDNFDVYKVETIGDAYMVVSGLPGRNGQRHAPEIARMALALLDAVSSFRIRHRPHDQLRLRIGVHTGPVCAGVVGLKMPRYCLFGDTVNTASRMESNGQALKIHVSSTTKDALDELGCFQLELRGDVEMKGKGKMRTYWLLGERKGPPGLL
# Procedure, shortened: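 Read-out: GloSensor luminescence (CCD imager), baseline vs post-stimulation. HEK293 cells expressing hNpr2; compounds pre-incubated 30-50 min at ambient temperature; hNppC 1 nM final, 20 min.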
# [6] = target: T1, Tyrosine-protein phosphatase non-receptor type substrate 1 (Homo sapiens) + Leukocyte surface antigen CD47 (Homo sapiens) (UniProt P78324+Q08722); test: CD47-SIRPalpha protein protein interaction - LANCE assay qHTS validation (AID 1347057; active = well fitted curve in the direction sought with a large enough effect in the signal ratio, with a control signal flat, not every such curve was filed as active; the % refers to the signal ratio; note: series mostly up to about 38 µM)
# T1 sequence (P78324 whole entry, looked up, the tested form may be a part): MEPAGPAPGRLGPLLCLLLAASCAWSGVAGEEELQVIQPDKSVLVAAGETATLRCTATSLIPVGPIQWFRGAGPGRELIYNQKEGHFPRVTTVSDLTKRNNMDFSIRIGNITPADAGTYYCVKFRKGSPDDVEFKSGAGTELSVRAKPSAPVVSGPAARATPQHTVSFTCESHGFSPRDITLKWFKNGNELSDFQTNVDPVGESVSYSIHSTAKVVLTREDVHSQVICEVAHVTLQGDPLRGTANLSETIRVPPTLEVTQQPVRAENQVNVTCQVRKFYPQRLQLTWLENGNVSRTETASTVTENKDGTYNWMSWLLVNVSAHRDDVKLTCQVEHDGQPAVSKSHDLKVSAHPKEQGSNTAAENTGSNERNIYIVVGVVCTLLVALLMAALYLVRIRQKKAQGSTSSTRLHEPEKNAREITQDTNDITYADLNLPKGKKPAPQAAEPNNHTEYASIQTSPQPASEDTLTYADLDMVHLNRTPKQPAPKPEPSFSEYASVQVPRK
# T1 sequence (Q08722 whole entry, looked up, the tested form may be a part): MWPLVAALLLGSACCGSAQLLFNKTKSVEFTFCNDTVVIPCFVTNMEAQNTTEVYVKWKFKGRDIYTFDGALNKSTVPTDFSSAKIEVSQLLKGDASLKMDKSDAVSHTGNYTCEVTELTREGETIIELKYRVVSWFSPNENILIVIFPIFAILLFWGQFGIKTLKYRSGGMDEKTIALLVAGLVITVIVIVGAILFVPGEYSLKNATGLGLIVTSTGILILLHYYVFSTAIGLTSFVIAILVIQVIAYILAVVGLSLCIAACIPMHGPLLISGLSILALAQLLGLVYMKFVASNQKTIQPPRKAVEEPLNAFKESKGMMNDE
# Procedure, shortened: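 Inhibition of soluble CD47/SIRPalpha ectodomain association by titrated compounds, measured as 665/615 nm time-resolved FRET ratio after sequential 30 min room-temperature incubations.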
# [7] = target: T1, Tyrosine-protein phosphatase non-receptor type substrate 1 (Homo sapiens) + Leukocyte surface antigen CD47 (Homo sapiens); test: CD47-SIRPalpha protein protein interaction - HTRF assay qHTS validation (AID 1347058; active = well fitted curve in the direction sought with a large enough effect in the signal ratio, not every such curve was filed as active; the % refers to the signal ratio; note: series mostly up to about 38 µM)
# Procedure, shortened: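 Soluble extracellular domains (6His-CD47, Avi-tag-biotinylated SIRPalpha) in PBS pH 7.4 with 0.05% IGEPAL CA-630. Compounds were preincubated 30 min at RT with CD47 and anti-His-Eu, then SIRPalpha and SAV-XL665 were added. TR-FRET 665/615 ratio.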
# [8] = target: Parathyroid hormone/parathyroid hormone-related peptide receptor (Homo sapiens) (UniProt Q03431); test: qHTS for PTHR1 Agonists: Optimization Screen against the NCGC LOPAC library (AID 1347079; active = well fitted curve in the direction sought with a large enough effect; an effect the other way counts as inactive or inconclusive;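 note: GloSensor cAMP luminescence in HEK-293 GP2 cells expressing human PTHR1 with IBMX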)
# Sequence of Parathyroid hormone/parathyroid hormone-related peptide receptor (Homo sapiens) (Q03431 whole entry, looked up): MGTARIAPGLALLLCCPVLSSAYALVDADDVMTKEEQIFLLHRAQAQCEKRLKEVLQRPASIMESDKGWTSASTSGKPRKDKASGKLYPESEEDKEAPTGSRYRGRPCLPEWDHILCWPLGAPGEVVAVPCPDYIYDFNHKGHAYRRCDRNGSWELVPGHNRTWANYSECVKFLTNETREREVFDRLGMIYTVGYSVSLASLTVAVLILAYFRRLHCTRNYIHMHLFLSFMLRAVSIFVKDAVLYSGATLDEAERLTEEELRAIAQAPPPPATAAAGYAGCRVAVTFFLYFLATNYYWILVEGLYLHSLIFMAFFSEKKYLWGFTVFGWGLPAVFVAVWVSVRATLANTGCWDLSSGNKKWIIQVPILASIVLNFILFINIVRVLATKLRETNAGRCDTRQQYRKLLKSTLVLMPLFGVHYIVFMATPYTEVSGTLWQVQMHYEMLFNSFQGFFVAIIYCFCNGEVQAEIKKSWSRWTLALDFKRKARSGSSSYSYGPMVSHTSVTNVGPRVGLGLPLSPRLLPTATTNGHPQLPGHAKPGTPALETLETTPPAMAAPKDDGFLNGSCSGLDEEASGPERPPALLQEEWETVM
# Procedure, shortened: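 Signal increase flags agonism. GP2 cells, derived from HEK-293, express human PTHR1 and a GloSensor cAMP construct.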
# [9] = qHTS for Inhibitors of the Functional Ribonucleoprotein Complex (vRNP) of Lassa (LASV) Arenavirus: LASV Primary Screen - GLuc reporter signal (AID 1347082; calls by dose curve; tested in HEK293 reporter line; note: series mostly up to about 57 µM; nearly all actives have a fitted effect of over 60% in size)
# [10] = qHTS for Inhibitors of the Functional Ribonucleoprotein Complex (vRNP) of Lassa (LASV) Arenavirus: Viability assay - alamar blue signal for LASV Primary Screen (AID 1347083; calls by dose curve; tested in HEK293 reporter line; note: series mostly up to about 57 µM; nearly all actives have a fitted effect of over 80% in size)
# [11] = qHTS for Inhibitors of the Functional Ribonucleoprotein Complex (vRNP) of Lymphocytic Choriomeningitis Arenaviruses (LCMV): Viability assay - alamar blue signal for LCMV Primary Screen (AID 1347085; calls by dose curve; tested in HEK293 reporter line; note: series mostly up to about 57 µM; nearly all actives have a fitted effect of over 80% in size)
# [12] = target: Nucleoprotein (Lymphocytic choriomeningitis virus (strain Armstrong)) (UniProt P09992); test: qHTS for Inhibitors of the Functional Ribonucleoprotein Complex (vRNP) of Lymphocytic Choriomeningitis Arenaviruses (LCMV): LCMV Primary Screen - GLuc reporter signal (AID 1347086); note: series mostly up to about 57 µM; nearly all actives have a fitted effect of over 70% in size
# Sequence of Nucleoprotein (Lymphocytic choriomeningitis virus (strain Armstrong)) (P09992 whole entry, looked up): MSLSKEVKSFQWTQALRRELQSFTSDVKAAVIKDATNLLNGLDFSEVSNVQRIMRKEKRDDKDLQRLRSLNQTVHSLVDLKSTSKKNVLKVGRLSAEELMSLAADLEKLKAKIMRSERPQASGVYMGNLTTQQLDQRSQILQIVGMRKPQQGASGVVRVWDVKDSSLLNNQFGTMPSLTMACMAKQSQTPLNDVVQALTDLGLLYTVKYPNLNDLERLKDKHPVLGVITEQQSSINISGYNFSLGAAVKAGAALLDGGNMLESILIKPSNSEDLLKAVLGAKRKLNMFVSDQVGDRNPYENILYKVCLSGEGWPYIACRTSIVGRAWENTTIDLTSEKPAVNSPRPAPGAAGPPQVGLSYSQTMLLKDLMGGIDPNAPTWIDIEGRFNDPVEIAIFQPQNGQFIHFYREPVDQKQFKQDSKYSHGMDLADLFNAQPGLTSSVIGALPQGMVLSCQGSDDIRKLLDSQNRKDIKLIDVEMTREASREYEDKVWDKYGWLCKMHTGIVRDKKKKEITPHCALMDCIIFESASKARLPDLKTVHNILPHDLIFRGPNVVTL
# [13] = target: T1, Tyrosine-protein phosphatase non-receptor type substrate 1 (Homo sapiens) + Leukocyte surface antigen CD47 (Homo sapiens); test: CD47-SIRPalpha protein protein interaction - Alpha assay qHTS validation (AID 1347059; active = well fitted curve in the direction sought with a large enough effect; an effect the other way counts as inactive or inconclusive;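 note: bead proximity luminescence from CD47 binding SIRPalpha after compound preincubation with SIRPalpha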)
# Procedure, shortened: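 In PBS (pH 7.4) with 0.05% IGEPAL CA-630, compound is preincubated with biotin-Avi-SIRPalpha ectodomain before His-CD47 ectodomain and affinity beads are added. Light-protected room-temperature incubations; AlphaScreen readout.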
# [14] = qHTS of pediatric cancer cell lines to identify multiple opportunities for drug repurposing: Primary screen for TC32 cells (AID 1347089; active = well fitted curve in the direction sought with a large enough effect; an effect the other way counts as inactive or inconclusive; note: nearly all actives have a fitted effect of over 60% in size)
# Procedure, shortened: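 Luminescent CellTiter-Glo read-out of metabolically active TC32 cells after 48 h compound exposure. Primary: MIPE 11-point, 0.78 nM–46 µM; NPC 8-point, 0.59 nM–46 µM. Confirmatory: 11-point dilutions.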
# [15] = qHTS of pediatric cancer cell lines to identify multiple opportunities for drug repurposing: Primary screen for DAOY cells (AID 1347090; active = well fitted curve in the direction sought with a large enough effect; an effect the other way counts as inactive or inconclusive; note: series mostly up to about 46 µM; nearly all actives have a fitted effect of over 55% in size)
# Procedure, shortened: (§1)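 Eight- or eleven-point concentration series, 48 h treatment at 37 degrees C in growth media; readout CellTiter-Glo luminescence. Potency and efficacy were taken from the concentration-response curves.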
# [16] = qHTS of pediatric cancer cell lines to identify multiple opportunities for drug repurposing: Primary screen for SJ-GBM2 cells (AID 1347091; active = well fitted curve in the direction sought with a large enough effect; an effect the other way counts as inactive or inconclusive)
# Procedure, shortened: as §1
# [17] = qHTS of pediatric cancer cell lines to identify multiple opportunities for drug repurposing: Primary screen for A673 cells (AID 1347092; active = well fitted curve in the direction sought with a large enough effect; an effect the other way counts as inactive or inconclusive; note: nearly all actives have a fitted effect of over 45% in size)
# Procedure, shortened: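 A673 cells (500-1,000 cells/well in growth media) were pre-incubated 5 h at 37 degrees C, then exposed to compounds for 48 h. Viability was read as CellTiter-Glo luminescence; concentration-response curves came directly from the primary screen.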
# [18] = qHTS of pediatric cancer cell lines to identify multiple opportunities for drug repurposing: Primary screen for SK-N-MC cells (AID 1347093; active = well fitted curve in the direction sought with a large enough effect; an effect the other way counts as inactive or inconclusive; note: series mostly up to about 46 µM)
# Procedure, shortened: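 Metabolically active cells were quantified by ATP-dependent luminescence (CellTiter-Glo, 15 min at room temperature) following 48 h treatment. Cells had been plated at 500-1,000 per well and settled for 5 h beforehand.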
# [19] = qHTS of pediatric cancer cell lines to identify multiple opportunities for drug repurposing: Primary screen for BT-37 cells (AID 1347094; active = well fitted curve in the direction sought with a large enough effect; an effect the other way counts as inactive or inconclusive; note: series mostly up to about 57 µM)
# Procedure, shortened: (§2)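 Quantitative HTS format: each compound titrated (MIPE 11 points from 0.78 nM, NPC 8 points from 0.59 nM) onto cells plated 5 hours earlier. After 48 h at 37 degrees C, CellTiter-Glo luminescence was recorded.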
# [20] = qHTS of pediatric cancer cell lines to identify multiple opportunities for drug repurposing: Primary screen for NB-EBc1 cells (AID 1347095; active = well fitted curve in the direction sought with a large enough effect; an effect the other way counts as inactive or inconclusive)
# Procedure, shortened: as §2
smiles,measurement,setting,value
CN1CCC[C@@H]1Cc1c[nH]c2ccc(Nc3ncccc3[N+](=O)[O-])cc12,Potency,[1],inactive
same,outcome,[2],inactive
Cc1cc([C@@H]2CCCN2C)on1,Potency,[3],inactive
same,Potency,[4],inactive
same,Potency,[5],inactive
same,outcome,[2],inactive
same,Potency,[6],inactive
same,outcome,[7],inactive
same,Potency,[8],inactive
same,Potency,[9],inactive
same,Potency,[10],inactive
same,Potency,[11],inactive
same,Potency,[12],inactive
O=C1CC[C@@]2(O)C3Cc4ccc(O)c5c4C2(CCN3CC2CC2)[C@H]1O5 (some centres not stated),Potency,[3],inactive
same,Potency,[4],inactive
same,Potency,[5],inactive
same,outcome,[2],inactive
same,Potency,[6],inactive
same,outcome,[7],inactive
same,Potency,[8],inactive
same,Potency,[9],inactive
same,Potency,[10],inactive
same,Potency,[11],inactive
same,Potency,[12],inactive
CCCN1CC[C@@H]2c3cc(O)ccc3CC[C@@H]21,Potency,[3],inactive
same,Potency,[4],inactive
same,Potency,[5],inactive
same,outcome,[2],inactive
same,Potency,[6],inactive
same,Potency,[13],inactive
same,Potency,[8],inactive
same,Potency,[9],inactive
same,Potency,[10],inactive
same,Potency,[11],inactive
same,Potency,[12],inactive
CC12NC(Cc3ccccc31)c1ccccc12 (configuration not stated),Potency,[3],inactive
same,Potency,[4],inactive
same,Potency,[5],inactive
same,outcome,[2],inactive
same,Potency,[6],inactive
same,outcome,[7],inactive
same,Potency,[13],inactive
same,Potency,[8],inactive
same,Potency,[9],inactive
same,Potency,[10],inactive
same,Potency,[11],inactive
same,Potency,[12],inactive
CN1[C@H]2CC[C@@H]1[C@@H](C(=O)O)[C@@H](OC(=O)c1ccccc1)C2,Potency,[1],inactive
same,Potency,[9],inactive
same,Potency,[10],inactive
same,Potency,[11],inactive
same,Potency,[12],inactive
CN1CCC(c2c[nH]c3ccc(O)cc23)CC1,Potency,[3],inactive
same,Potency,[4],inactive
same,Potency,[5],inactive
same,outcome,[2],inactive
same,Potency,[6],inactive
same,Potency,[13],inactive
same,Potency,[8],inactive
same,Potency,[9],inactive
same,Potency,[10],inactive
same,Potency,[11],inactive
same,Potency,[12],inactive
Clc1cc(I)cc(Cl)c1NC1=NCCN1,Potency,[3],inactive
same,Potency,[4],inactive
same,Potency,[5],inactive
same,outcome,[2],inactive
same,Potency,[6],inactive
same,outcome,[7],inactive
same,Potency,[13],inactive
same,Potency,[8],inactive
same,Potency,[9],inactive
same,Potency,[10],inactive
same,Potency,[11],inactive
same,Potency,[12],inactive
O=C/C=C/c1ccccc1,Potency,[1],inactive
same,Potency,[9],inactive
same,Potency,[10],inactive
same,Potency,[11],inactive
same,Potency,[12],inactive
O=P(O)(O)C(Cl)(Cl)P(=O)(O)O,Potency,[1],inactive
same,Potency,[9],inactive
same,Potency,[10],inactive
same,Potency,[11],inactive
same,Potency,[12],inactive
COc1ccc2c(c1)/C(=C/c1cnc[nH]1)C(=O)N2,Potency,[1],5.17 µM (active)
same,Potency,[4],inactive
same,Potency,[5],inactive
same,Potency,[8],inactive
O[C@H]1[C@H]2[C@H](O)CCCN2C[C@H]1O,Potency,[1],inactive
same,Potency,[9],inactive
same,Potency,[10],inactive
same,Potency,[11],inactive
same,Potency,[12],inactive
OCc1cnc[nH]1,Potency,[3],inactive
same,Potency,[4],inactive
same,Potency,[5],inactive
same,outcome,[2],inactive
same,Potency,[6],inactive
same,outcome,[7],inactive
same,Potency,[8],inactive
same,Potency,[9],inactive
same,Potency,[10],inactive
same,Potency,[11],inactive
same,Potency,[12],inactive
COC1=CC=C2[C@H]3Cc4ccc(OC)c5c4[C@@]2(CCN3C)[C@H]1O5,Potency,[1],inactive
same,Potency,[10],inactive
same,Potency,[11],inactive
same,Potency,[12],inactive
CCCSP(=O)(OCC)SCCC,Potency,[1],inactive
same,outcome,[2],inactive
same,Potency,[10],inactive
same,Potency,[11],inactive
same,outcome,[14],inactive
same,Potency,[15],inactive
same,outcome,[16],inactive
same,Potency,[17],inactive
same,Potency,[18],inactive
same,Potency,[19],inactive
same,outcome,[20],inactive
NCCCP(=O)(O)O,Potency,[3],inactive
same,Potency,[4],inactive
same,Potency,[5],inactive
same,outcome,[2],inactive
same,Potency,[6],inactive
same,outcome,[7],inactive
same,Potency,[8],inactive
same,Potency,[9],inactive
same,Potency,[10],inactive
same,Potency,[11],inactive
same,Potency,[12],inactive
C/C(O)=C(\C#N)C(=O)Nc1cc(Br)ccc1Br,Potency,[1],inactive
same,Potency,[4],inactive
same,Potency,[5],inactive
same,Potency,[8],inactive
same,Potency,[9],inactive
same,Potency,[10],inactive
same,Potency,[11],inactive
same,Potency,[12],inactive
O=[N+]([O-])c1ccc2nc(N3CCNCC3)ccc2c1,Potency,[3],inactive
same,Potency,[4],inactive
same,Potency,[5],inactive
same,outcome,[2],inactive
same,Potency,[6],inactive
same,Potency,[13],inactive
same,Potency,[8],inactive
same,Potency,[9],inactive
same,Potency,[10],inactive
same,Potency,[11],inactive
same,Potency,[12],inactive
CCn1cnc2c(Nc3cccc(Cl)c3)nc(N[C@@H]3CCCC[C@@H]3N)nc21,Potency,[3],inactive
same,Potency,[4],inactive
same,Potency,[6],inactive
same,Potency,[13],inactive
same,Potency,[8],inactive
N=C(N)c1ccc(CS(=O)(=O)F)cc1,Potency,[3],inactive
same,Potency,[4],inactive
same,Potency,[5],inactive
same,outcome,[2],inactive
same,Potency,[6],inactive
same,Potency,[8],inactive
same,Potency,[9],inactive
same,Potency,[10],inactive
same,Potency,[11],inactive
same,Potency,[12],inactive
Cc1[nH]c2ccc(O)cc2c1CCN,Potency,[3],inactive
same,Potency,[4],inactive
same,Potency,[5],inactive
same,outcome,[2],inactive
same,Potency,[6],inactive
same,Potency,[8],inactive
same,Potency,[9],inactive
same,Potency,[10],inactive
same,Potency,[11],inactive
same,Potency,[12],inactive
NC(N)=NOCC[C@H](N)C(=O)O,Potency,[3],inactive
same,Potency,[4],inactive
same,Potency,[5],inactive
same,Potency,[8],inactive
same,Potency,[9],inactive
same,Potency,[10],inactive
same,Potency,[11],inactive
same,Potency,[12],inactive
Cc1sc2ccccc2c1CC1=NCCN1,Potency,[3],inactive
same,Potency,[4],inactive
same,Potency,[5],inactive
same,outcome,[2],inactive
same,Potency,[6],inactive
same,Potency,[8],inactive
same,Potency,[9],inactive
same,Potency,[10],inactive
same,Potency,[11],inactive
same,Potency,[12],inactive
NC(Cc1ccc(N(CCCl)CCCl)cc1)C(=O)O (configuration not stated),Potency,[3],inactive
same,Potency,[4],inactive
same,Potency,[5],inactive
same,Potency,[8],inactive
same,Potency,[9],inactive
same,Potency,[10],inactive
same,Potency,[11],inactive
NC(=O)c1cc(N2CC2)c([N+](=O)[O-])cc1[N+](=O)[O-],Potency,[3],inactive
same,Potency,[4],inactive
same,Potency,[5],inactive
same,outcome,[2],inactive
same,Potency,[6],inactive
same,Potency,[8],inactive
same,Potency,[9],inactive
same,Potency,[10],inactive
same,Potency,[12],inactive
NC(=O)CI,Potency,[3],inactive
same,Potency,[4],inactive
same,Potency,[5],inactive
same,outcome,[2],inactive
same,Potency,[13],inactive
same,Potency,[8],inactive
same,Potency,[9],inactive
same,Potency,[10],inactive
same,Potency,[11],inactive
same,Potency,[12],inactive
C[Se]C[C@H](N)C(=O)O,Potency,[3],inactive
same,Potency,[4],inactive
same,Potency,[5],inactive
same,Potency,[8],inactive
same,Potency,[9],inactive
same,Potency,[10],inactive
same,Potency,[11],inactive
same,Potency,[12],inactive
